From PubChem BioAssay
Most compounds without a hit are left out; they make up all but 2.4% or so of the library.
FEN1 inhibitor – inhibitors of human flap endonuclease 1. 390,000 compounds, 0.35% hits. Recombinant FEN1 flap cleavage, fluorescence, 15 min. AID 588795. Potency, µM (titrated, usually from 114 µM), for the others: top-dose activity change, negative = inhibition, most hits filed as inhibitors; note: % is set by controls: 0 for no effect and ±100 for the full control effect; nearly all actives have a fitted effect of over 65% in size
Target sequence (P39748 whole entry, looked up): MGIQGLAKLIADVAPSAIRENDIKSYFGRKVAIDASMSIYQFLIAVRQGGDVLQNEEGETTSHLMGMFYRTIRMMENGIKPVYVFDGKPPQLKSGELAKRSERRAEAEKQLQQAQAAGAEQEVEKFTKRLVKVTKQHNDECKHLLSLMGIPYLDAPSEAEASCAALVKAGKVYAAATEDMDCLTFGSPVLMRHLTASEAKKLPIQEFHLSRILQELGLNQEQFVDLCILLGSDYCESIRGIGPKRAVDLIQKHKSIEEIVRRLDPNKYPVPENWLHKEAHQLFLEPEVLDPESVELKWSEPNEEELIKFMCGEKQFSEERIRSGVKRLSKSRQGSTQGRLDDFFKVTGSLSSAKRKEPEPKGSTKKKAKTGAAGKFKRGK
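Read-out was taken twice, immediately and after 15 min, following addition of 50 nM substrate to 10 nM FEN1 that had sat with test compound for 15 min at room temperature. Curves came from a four-parameter Hill model.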
Pol kappa inh – DNA polymerase kappa (human) inhibition; Q9UBT6; 400,000 compounds, 0.53% hits; purified Pol kappa, fluorescent DNA synthesis assay, 10 min; Potency, µM (series often up to 107 µM), without a hit: top-dose activity, negative = inhibition, usual class: inhibitors; AID 588579; note: % is set by controls: 0 for no effect and ±100 for the full control effect
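Inhibition of 10 nM Pol kappa is measured by a fluorescent read-out at 0 and 10 min following addition of 50 nM substrate (final), with a 15-min room-temperature compound preincubation.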
POLI inh – DNA polymerase iota (human) inhibition | Q9UNA4 | Pol iota fluorescent replication assay, 10 min | Potency, µM (doses to about 115 µM), for the others: at the highest dose activity, negative = inhibition, actives largely listed as inhibitors | 390,000 compounds, 1% hits | AID 588590
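Fluorescent replication assay read twice, at 0 min and 10 min after adding 50 nM (final) substrate. Enzyme (10 nM) and compounds were first incubated 15 min at room temperature; enzyme-free buffer wells were negative controls.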
WRN helicase inh – inhibitors of human WRN helicase | Potency, µM (series often up to 114 µM), without a hit: at the highest dose activity change, negative = inhibition, actives largely listed as inhibitors | 360,000 compounds, 0.46% hits | WRN helicase unwinding, fluorescent forked duplex, kinetic | Q14191; note: % is set by controls: 0 for no effect and ±100 for the full control effect; nearly all actives have a fitted effect of over 55% in size
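Fluorescence dequenching readout, ex 525 nm/em 598 nm, kinetic mode: forked duplex DNA (100 nM final) with adjacent fluorophore and quencher unwound by WRN (20 nM final) with 2 mM ATP. Compound preincubation 15 min, room temperature.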
POLB inh – blocks human DNA polymerase beta activity; Pol beta primer extension/strand displacement, fluorescence kinetic; P06746; AID 485314; 340,000 compounds, 1.3% hits; Potency, µM (highest dose often 114 µM), for inactives: at the highest dose activity change, negative = inhibition, actives largely listed as inhibitors; note: % is set by controls: 0 for no effect and ±100 for the full control effect
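Human Pol beta at 10 nM; strand-displacement substrate 50 nM final. Compound exposure 15 min at room temperature before start, reaction 10 min at room temperature.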
POLH inh – blocks human DNA polymerase eta activity. 390,000 compounds, 1.2% hits. AID 588591. recombinant Pol eta, fluorescent DNA replication assay. Potency, µM (top dose mostly 114 µM), for inactives: at the highest dose activity change, negative = inhibition, usual class: inhibitors; note: % is set by controls: 0 for no effect and ±100 for the full control effect
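Pol eta at 10 nM preincubated with compounds 15 min at room temperature; reaction started with fluorescent substrate (50 nM final) and read kinetically at 0 and 10 min.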
* hit, by the source's call; ? = inconclusive; · = no result shown; ! = not confirmed by another sample; [ ] = another dose, or the depositor's remark. Calls come from the whole dose curve; as a rule, active = well fitted curve in the direction sought with a large enough effect; inconclusive = small, poorly fitted or top-dose-only effect, or another doubt; inactive = no such curve, though single readings can be large; an effect the other way counts as inactive or inconclusive. Potency is the fitted concentration of half-maximal effect.

SMILES	FEN1 inhibitor	Pol kappa inh	POLI inh	WRN helicase inh	POLB inh	POLH inh
Brc1cccc[n+]1CCCCCC[n+]1ccccc1Br	79µM*	7%	4%	·	·	·
CSc1nsc(SCC(=O)Nc2ccc(C(C)=O)cc2)n1	13%	-4%	-18%[58.9 µM]	-16%	2%	-8%
COc1ccc(N2CCN(C(=O)c3ccc4[nH]c(C)c(C)c4c3)CC2)cc1	-12%	-11%	-10%	-5%	?	-12%
Cc1ccc(C)c(N2CCN(C(c3ccccc3)c3nnc(-c4ccccc4F)o3)CC2)c1 (centres undefined)	9%	4%	-4%	·	-22%	-26%
CC(C)OC(=O)c1cn(-c2ccccc2)nc1-c1ccco1	-1%	?	?	?	40µM*	?
CCOc1cc(Br)cc(C(c2c(C(=O)O)[nH]c3ccccc23)c2c(C(=O)O)[nH]c3ccccc23)c1O	?	?	-16%	2%[11.6 µM]	?	79µM*
O=C1C(Cl)=C(N2CCCCC2)C(=O)C(Cl)=C1c1cnc(N2CCCCC2)s1	-2%	-36%	?	?	5.6µM*	?
O=C(Nc1cccc(C(=O)O)c1)Nc1cccc2ccccc12	15%	-10%	42%	-3%	6%	-24%
O=C(OCC1OC(OC(=O)c2cc(O)c(O)c(OC(=O)c3cc(O)c(O)c(O)c3)c2)[C@@H](OC(=O)c2cc(O)c(O)c(OC(=O)c3cc(O)c(O)c(O)c3)c2)C(OC(=O)c2cc(O)c(O)c(OC(=O)c3cc(O)c(O)c(O)c3)c2)C1OC(=O)c1cc(O)c(O)c(OC(=O)c2cc(O)c(O)c(O)c2)c1)c1cc(O)c(O)c(OC(=O)c2cc(O)c(O)c(O)c2)c1 (some centres undefined)	·	0.006µM*	·	·	·	·
Cc1nc(S/C(=C/c2ccc(-c3cc(Cl)ccc3C)o2)C(=O)O)n[nH]1	?	?	?	-7%[11.6 µM]	?	?
CSC1=NSC2=NC(=O)/C(=C\c3cccs3)C(=N)N12	4%	-10%	24%	-18%	1%	-1%
COc1ccccc1OCC(=O)OCC(=O)Nc1sccc1C(N)=O	-1%	-32%	?	-16%[57.1 µM]	?	25µM*
CN(Cc1cnc2nc(N)nc(N)c2n1)c1ccc(C(=O)N[C@@H](CCC(=O)O)C(=O)O)cc1	?	?	32µM*!	-11%	40µM*	32µM*!
CN1C(=O)C(C)(C)c2cc(S(=O)(=O)N3CCN(c4cccc(Cl)c4)CC3)ccc21	-11%	-36%	?	-21%	14µM*	0%
Cc1ccc(Nc2ccc(N)cc2S(=O)(=O)O)cc1	-26%	-1%	?	-30%	?	40µM*
O=C(/C=C/c1ccc(O)c(O)c1)c1ccc(O)cc1O	·	21µM*	·	·	·	·
N#CC1=C(N)C2=C(N3CCCCC3)CCCC2C1(C#N)C#N (centres undefined)	?	50µM*	?	?	0%	4%
Cc1ccc2nc(CSc3nnc(Nc4ccccc4F)s3)cc(=O)n2c1	3%	-12%	?	-5%	22µM*	-31%
O=C(c1ccco1)N1CCN(C(=O)c2ccc(-c3ccc([N+](=O)[O-])cc3)o2)CC1	79µM*	28µM*	18µM*	?	·	22µM*
CN(C)CCNC(=O)c1cccc2nc3c(ccc4ccccc43)nc12	13µM*	?	79µM*	?	·	?
CN(CCOC(=O)CN1C(=O)c2ccccc2C1=O)C1=NS(=O)(=O)c2ccccc21	·	·	·	·	-19%	·
Cc1ccc(O)c2ncccc12	·	-3%[19.4 µM]	·	·	·	·
CC(C)c1ccc(/C=C2\SC(=S)N(CCC(=O)NCCCn3ccnc3)C2=O)cc1	-3%	?	-28%	-11%	40µM*	-17%
NCCNCCN	·	1.1µM*	·	·	·	·
O=C(O)c1cc(N=Nc2ccc(O)c(C(=O)O)c2)ccc1O	·	3%[19.4 µM]	·	·	·	·
SMILES	FEN1 inhibitor	Pol kappa inh	POLI inh	WRN helicase inh	POLB inh	POLH inh
Cc1ccc(S(=O)(=O)N2CCCCC2)cc1NC(=O)c1ccc2c(=O)n3c(nc2c1)CCCCC3	·	·	·	·	0%	·
O=C(Cn1nc(C(=O)O)c2ccccc2c1=O)NC12CC3CC(CC(C3)C1)C2	-6%	6%	72%	-9%	3%	-1%
CCCCCCC(=O)N(O)C1CC(=O)N(c2ccc(F)cc2)C1=O (centres undefined)	-5%	-2%	79%	28µM*	6%	-3%
COCCNC(=O)c1ccccc1NC(=O)Nc1ccccc1	10%	-1%	47%	-8%	10%	-17%
CCCC[n+]1ccn(-c2nc3ccccc3nc2[N-]S(=O)(=O)c2ccc(Br)cc2)c1	0%	3%	36%	-1%	-7%	?
CCc1cccc(NC(=O)C2CCCN(S(=O)(=O)c3cccs3)C2)c1 (centres undefined)	?	-29%	79µM*!	-8%	37%	-16%
CN(C)CCCN1C(=O)c2cc3ccccc3cc2C1=O	1%	-12%	-14%	1%	25%	-3%
C(=N\Nc1ccc2nncn2n1)/c1ccccn1	-8%	-17%	24%	-13%	1%	4%
Cc1cc(=O)n(C)c(=O)n1CCCCOc1cccc([N+](=O)[O-])c1	-20%	-14%	5%	4%	10%	-7%
CCn1c2ccccc2c2nnc(SCc3ccc(C(=O)OC)o3)nc21	-9%	-6%	3%	-11%	35µM*	-10%
CC1(C)OC2C(CO)OC(n3cnc4c(=S)nc(N)[nH]c43)C2O1 (centres undefined)	·	·	·	-4%	·	·
CCOc1ccccc1NC(=O)CCNS(=O)(=O)c1ccc(NC(C)=O)cc1	-3%	2%	-5%	4%	32%	-16%
CCN(CC)c1ccc(/C=C/C2=C3C=CC=CC3NC=C2)cc1 (centres undefined)	16µM*	-20%	1.3µM*	·	·	·
CC(C)CNc1nc(N)c([N+](=O)[O-])c(N2CCCCCC2)n1	45µM*	3%	-1%	-1%[11.6 µM]	-1%	-20%
COc1ccc(N=C2S/C(=C\c3cc(C)n(C)c3C)C(=O)N2CC(C)C)cc1	-20%	-8%	-6%	-31%	0%	-15%
Cc1cccc(C2C3=C(Nc4[nH]n(-c5ccccc5)c(=O)c42)c2ccccc2C3=O)c1 (centres undefined)	?	?	?	-5%[11.6 µM]	?	13µM*
CSc1ccc(NC(=O)CSc2nc3[nH]c(=O)cc(O)c3s2)cc1	?	56µM*	?	?	·	40µM*
Cc1cccc(Oc2cc(N)cc([N+](=O)[O-])c2)c1	-20%	-24%	15%	-16%	10%	-23%
COc1cc(C(=S)N2CCN(c3cccc(Cl)c3)CC2)ccc1O	-20%	8%	-17%	-9%	?	-10%
CCOC(=O)N1CCN(c2c(NCCc3ccccc3)c(=O)c2=O)CC1	-13%	-7%	1%	3%	11%	-13%
Cc1ccccc1CSc1nnc(NC(=O)Cc2cccs2)s1	-3%	-25%	101%	-31%	22µM*	?
